The list is not random: actives were taken first. Their share in the collection is about 2.8%.
LDHA inh: qHTS assay for inhibitors of human lactate dehydrogenase; purified LDHA, NADH/diaphorase-resazurin fluorescence; hits give low values; activity change, % (values are at about 110 or 230 µM); 480,000 compounds, 0.15% hits; AID 1347041, 2019; in the data active = activity change below about -30%; inconclusive = mostly about -25% to -30%
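LDH5 2 nM; NADH 0.06 mM, pyruvate 0.2 mM; 200 mM Tris pH 7.4, EDTA, Tween-20; 5 min RT. Detection: diaphorase 0.133 mg/mL + resazurin 37 µM, fluorescence ex540/em590 at 0 and 20 min; normalized to enzyme-free and DMSO wells.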
DRD3 antagonist: qHTS of D3 Dopamine Receptor Antagonist: qHTS | 360,000 compounds, 2.5% hits | D(3) dopamine receptor (Homo sapiens), P35462 | max response, negative = inhibition, % | D3R cells, DiscoveRx beta-arrestin luminescence, antagonist mode; hits give low values | AID 652054, 2013; in the data active = max response below about -50%; inconclusive = no clear call, values can overlap the other calls
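Cells plated overnight at 1500 cells/well, then exposed to library compounds with dopamine controls for 90 minutes at 37 degrees C. DiscoveRx reagent added for 30–60 minutes at room temperature; luminescence read, quantitative HTS format.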
PI4K2A block: qHTS for small molecular inhibitors of PI4K2A | Phosphatidylinositol 4-kinase type 2-alpha (Homo sapiens), Q9BTU6 | purified PI4K2A, ADP-Glo luminescence, 1 h; hits give low values | activity change, negative = inhibition, % at 76.9 µM | 420,000 compounds, 0.13% hits; in the data active = activity change below about -50%; inconclusive = mostly about -30% to -49%
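ADP-Glo luminescence measured ADP generated by PI4K2A enzyme (4 ug/mL before mixing) with 1.2 mM PI substrate (pre-mix) and 300 microM ATP (pre-mix). Tris pH7.5 buffer with MgCl2, Triton X-100; 1 h reaction at ambient temperature.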
D3 ag: qHTS of D3 Dopamine Receptor Agonist: qHTS | D3R DiscoveRx beta-arrestin cells, luminescence, 90 min | max activation, % | 410,000 compounds, 0.58% hits; in the data active = max activation above about 30%
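Agonist mode: compounds and dopamine controls were applied to plated cells for 90 min at 37 degrees C after an overnight attachment at 1500 cells/well. Luminescent read-out followed 30 - 60 minutes at room temperature with DiscoveRx detection reagent.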
RGS4 inhibitor: Inhibitors of Regulator of G Protein Signaling (RGS) 4: qHTS. 390,000 compounds, 0.039% hits. Transcreener GDP fluorescence polarization, RGS4-accelerated GTP hydrolysis. Potency, µM (titrated, usually from 114 µM), most hits filed as inhibitors; active = well fitted inhibition curve with a large enough effect; inconclusive = small, poorly fitted or top-dose-only effect; inactive = no such curve, though single readings can be large or run the other way; note: nearly all actives have a fitted effect of over 75% in size
Target sequence (P49798 whole entry, looked up): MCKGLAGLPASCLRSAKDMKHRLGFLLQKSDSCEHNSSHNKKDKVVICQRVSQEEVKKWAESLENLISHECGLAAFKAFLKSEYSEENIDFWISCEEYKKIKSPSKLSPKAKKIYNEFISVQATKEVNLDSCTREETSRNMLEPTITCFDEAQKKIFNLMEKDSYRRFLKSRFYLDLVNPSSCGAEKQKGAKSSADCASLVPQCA
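MLSMR compounds (23 nl, pin-transferred) preincubated 10 min at room temperature with a 500nM (2x) first reagent, then RGS4 at 900nM (2x) plus Transcreener GDP mix added; fluorescence polarization (620/688 nm) read before and after 90 min at 30 °C.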
Akt phos inh: HTS Assay for Inhibitors of Akt Phophorylation: Primary Screen. 360,000 compounds, 0.32% hits. activity change, % for hits at 50 µM. Neuro2A IGF-stimulated pAkt S473 HTRF, 20 min; hits give low values. AID 651550, 2012; in the data active = activity change below about -80%; inconclusive = mostly about -51% to -80%
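Neuro2A cells in DMEM with 0.5% FBS, overnight at 37 deg C, given compound at single 50 µM final, then IGF (6 nM final) for 20 min at 37 deg C. Lysed; phospho-Akt Ser473 by HTRF after 24 h, 665/615 ratio.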
Large screens that a line does not name were inactive.

CC1(C)C2CC=C(/C=N/NC(=S)NCc3ccccc3)C1C2 (centres undefined)	none (no result: DRD3 antagonist, PI4K2A block, D3 ag, RGS4 inhibitor, Akt phos inh)
COc1cccc(COc2ccccc2C2Nc3ccc(Br)cc3C(=O)N2NC(=O)c2ccncc2)c1 (centres undefined)	DRD3 antagonist -55, RGS4 inhibitor inconclusive
O=C(NCC1COc2ccccc2O1)c1ccccc1 (centres undefined)	none (no result: Akt phos inh)
O=C(Nc1nc2ccc(F)cc2s1)c1ccc([N+](=O)[O-])o1	DRD3 antagonist -57 (no result: RGS4 inhibitor)
COc1ccc(NC(=O)CCC(=O)Nc2ccc3nc(N4CCOCC4)cc(C)c3c2)c(OC)c1	none
Cc1ccccc1NC(=O)CCn1nc(C)c(S(=O)(=O)N2CCCCC2)c1C	none (no result: DRD3 antagonist, PI4K2A block, D3 ag, RGS4 inhibitor, Akt phos inh)
Cc1cc(C(=O)N2CCC2(C)C(=O)NS(=O)(=O)c2cccc(OC(F)F)c2)nn1C (centres undefined)	D3 ag 74 (no result: RGS4 inhibitor)
S=C(NCc1cccnc1)Nc1ccc(Br)cc1Cl	none (no result: DRD3 antagonist, PI4K2A block, D3 ag, RGS4 inhibitor, Akt phos inh)
CC(OCC(O)CNCC1COc2ccccc2O1)c1ccc(Cl)cc1 (centres undefined)	DRD3 antagonist -67.5
COc1cc(/C=C2\COC/C(=C\c3ccc(O)c(OC)c3)C2=O)ccc1O	DRD3 antagonist -90.2
O=C1C=CC(O)(c2cc(=O)c3c(O)cc(O)cc3o2)C=C1	DRD3 antagonist -80, PI4K2A block inconclusive, RGS4 inhibitor inconclusive
Cc1ccc2c3c(cccc13)-c1ccccc1C2=O	none
Cc1cccc2c(C(=O)NCc3ccco3)cc(-c3cccnc3)nc12	none (no result: DRD3 antagonist, PI4K2A block, D3 ag, RGS4 inhibitor, Akt phos inh)
O=C(CN1CCN(Cc2ccccc2)CC1)c1c[nH]c2ccccc12	DRD3 antagonist -54
CC(=O)/C(=N\Nc1cccc(Cl)c1)Sc1cccc2cccnc12	none
O=C(CN1CCN(Cc2ccccc2)CC1)c1ccc(Br)cc1	DRD3 antagonist -62
Cc1ccc(CN2CC(N3CCN(C4CCN(C)CC4)CC3)CS2(=O)=O)cc1 (centres undefined)	DRD3 antagonist inconclusive (no result: RGS4 inhibitor)
CCCC(=O)Nc1sc(C)c(-c2ccc(C(C)CC)cc2)c1C#N (centres undefined)	D3 ag 30
OCCC1CN(Cc2cc3c(cc2Cl)OCO3)CCN1Cc1ccccc1 (centres undefined)	DRD3 antagonist -53
COc1ccc(C(=O)c2oc3ccc(NC(=O)C(C)C)cc3c2C)cc1	none (no result: DRD3 antagonist, PI4K2A block, D3 ag, RGS4 inhibitor, Akt phos inh)
Oc1ccc(C[C@H]2CNC(=S)N2CC2CCCN2C[C@H](Cc2ccc(O)cc2)N2C[C@H](Cc3ccccc3)N(CC3CCCCC3)C2=S)cc1 (some centres undefined)	DRD3 antagonist -64
Cc1ccc(S(=O)(=O)N2C(=O)CCC2C(=O)Nc2ccc3c(c2)OCCO3)cc1 (centres undefined)	DRD3 antagonist -65
O=C(Nc1ccc(F)c(Cl)c1)Nc1nnc([C@H]2C[C@H](O)[C@@H](CO)O2)s1	LDHA inh -48 (no result: RGS4 inhibitor)
C1COCCNCCOCCOCCN1	DRD3 antagonist -92
CNc1c(NC(=O)C2CC(=O)N(c3ccccc3)C2)c(=O)oc2ccccc12 (centres undefined)	none (no result: DRD3 antagonist, PI4K2A block, D3 ag, RGS4 inhibitor, Akt phos inh)
CCN1CCN(C(C(=O)NC2CCCCC2)c2ccc(Cl)cc2)CC1 (centres undefined)	DRD3 antagonist -59.8
CCC(C)(C)n1nnnc1C(c1cc2ccc(OC)cc2[nH]c1=O)N1CCCCC1 (centres undefined)	none
CC(C)=CCC[C@H](C)CC1Cc2[nH]c(=S)[nH]c(=O)c2C(c2ccc(F)cc2)O1 (some centres undefined)	none (no result: RGS4 inhibitor)
Cc1c(C(=O)Nc2nc(-c3cccs3)ns2)oc2ccccc12	none (no result: DRD3 antagonist, PI4K2A block, D3 ag, RGS4 inhibitor, Akt phos inh)
CCOc1ccc(Nc2oc(/C=C/c3ccccc3)nc2C#N)cc1	none (no result: DRD3 antagonist, PI4K2A block, D3 ag, RGS4 inhibitor, Akt phos inh)
Cc1cccc(NC(=O)C2CCCN(C(=O)Nc3ccccc3)C2)c1C (centres undefined)	Akt phos inh -110.2%
CC(C)N(C)S(=O)(=O)c1ccc(NC(=O)c2cc3ccccc3oc2=O)cc1	none (no result: DRD3 antagonist, PI4K2A block, D3 ag, RGS4 inhibitor, Akt phos inh)
COc1ccc(Cl)cc1S(=O)(=O)NCCO	none (no result: DRD3 antagonist, PI4K2A block, D3 ag, RGS4 inhibitor, Akt phos inh)
CCOC(=O)C1CCN(Cc2ccc(OC)cc2OC)CC1	none

High-throughput results: PubChem, National Center for Advancing Translational Sciences (NCATS)
